± gives the standard deviation of the averaged measurements.

The target of the assay is MurC (UniProt C4ZRI6). Put plainly: relative enzymatic activity vs untreated control (fraction); higher = less inhibition. As to conditions: 100 µM; incubation time: 2 h at 37 C. The method, then: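 In vitro enzymatic inhibition assays (ProFoldin kits) for 12 purified essential E. coli enzymes or complexes, each treated with 218 active antibacterial compounds at 100 µM for 2 h at 37°C. Read-outs were fluorescence or absorbance (phosphate detection, dye binding), converted to activity via standard curves and expressed relative to untreated DMSO controls.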
Chain of MurC (C4ZRI6 whole entry, looked up): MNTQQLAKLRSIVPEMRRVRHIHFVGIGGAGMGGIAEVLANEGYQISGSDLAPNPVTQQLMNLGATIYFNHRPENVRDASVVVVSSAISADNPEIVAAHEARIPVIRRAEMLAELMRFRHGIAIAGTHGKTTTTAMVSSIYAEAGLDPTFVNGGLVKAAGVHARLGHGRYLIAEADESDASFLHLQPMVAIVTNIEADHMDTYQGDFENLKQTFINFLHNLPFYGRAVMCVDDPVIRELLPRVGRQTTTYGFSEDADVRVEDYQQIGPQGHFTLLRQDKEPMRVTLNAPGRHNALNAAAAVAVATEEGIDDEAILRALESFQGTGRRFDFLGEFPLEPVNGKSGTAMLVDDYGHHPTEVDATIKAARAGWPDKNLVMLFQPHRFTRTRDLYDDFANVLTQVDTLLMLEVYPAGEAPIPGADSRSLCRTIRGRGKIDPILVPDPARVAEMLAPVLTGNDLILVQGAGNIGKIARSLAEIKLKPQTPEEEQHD
`CC(=O)[O][Hg][c]1ccccc1`: the relative enzymatic activity amounted to 1.69 ± 0.032.
Then `O=[N+]([O-])C(Br)(CO)CO`, with 1.11 ± 0.12.
Then `O=S(=O)(O)O.Oc1cccc2cccnc12`, with 1.08 ± 0.015; and `Cc1c(N)nc([C@H](CC(N)=O)NC[C@@H](N)C(N)=O)nc1C(=O)N[C@H](C(=O)N[C@@H](C)[C@H](O)[C@@H](C)C(=O)N[C@@H](C(=O)NCCc1nc(-c2nc(C(=O)NCCC[S+](C)C)cs2)cs1)[C@@H](C)O)[C@@H](O[C@H]1O[C@H](CO)[C@H](O)[C@@H](O)[C@H]1O[C@H]1O[C@H](CO)[C@@H](O)[C@H](OC(N)=O)[C@@H]1O)c1c[nH]cn1`, with 0.895 ± 0.017.
Then `Cc1c(N)nc([C@H](CC(N)=O)NC[C@@H](N)C(N)=O)nc1C(=O)N[C@H](C(=O)N[C@@H](C)[C@H](O)[C@@H](C)C(=O)N[C@@H](C(=O)NCCc1nc(-c2nc(C(=O)NCCC[S+](C)C)cs2)cs1)[C@@H](C)O)[C@@H](O[C@H]1O[C@H](CO)[C@H](O)[C@@H](O)[C@H]1O[C@H]1O[C@H](CO)[C@@H](O)[C@H](OC(N)=O)[C@@H]1O)c1cnc[nH]1`, with 0.849 ± 0.025.
In the case of `CCCCCCCCCCCCCCCC[n+]1ccccc1`, the relative enzymatic activity amounted to 0.754 ± 0.24.
On to `Cn1ncnc2c(=O)n(C)c(=O)nc1-2`, for which the relative enzymatic activity was determined as 0.99 ± 0.11.
`CN(C)[C@@H]1C(=O)[C@@H](C(N)=O)C(=O)[C@@]2(O)C(=O)[C@H]3C(=O)c4c(O)ccc(Cl)c4[C@@](C)(O)[C@H]3C[C@@H]12` gave a relative enzymatic activity of 1.08 ± 0.068.
Then `Oc1cc(Cl)ccc1Oc1ccc(Cl)cc1Cl`, with 1.2 ± 0.16; and `CCn1cc(C(=O)[O-])c(=O)c2cc3c(cc21)OCO3.[K+]`, with 0.977 ± 0.032.
Then `[O-][n+]1ccccc1[S][Zn][S]c1cccc[n+]1[O-]`, with 1.21 ± 0.17; and `CN[C@H]1C[C@@H](N)[C@H](O)[C@@H](O[C@@H]2O[C@H](CO)[C@H](O)[C@@H]3O[C@@]4(O[C@H]23)O[C@H]([C@@H](N)CO)[C@H](O)[C@H](O)[C@H]4O)[C@@H]1O`, with 1.04 ± 0.017.
The value for `CCCCCCCCCCCCCCCC[N+](C)(C)C.[Br-]` was 0.492 ± 0.29.
`C[CH2][Hg][S]c1ccccc1C(=O)[O-].[Na+]` came in with a relative enzymatic activity of 1.17 ± 0.085.
Consider `O=C1C=C2C(=CCOC2O)O1` (centres undefined), for which the relative enzymatic activity was determined as 1.06 ± 0.07.
The value for `CNC1C(O)C(OC2C(N)CC(N)C(OC3OC(C(C)O)C(O)C(O)C3N)C2O)OCC1(C)O` (centres undefined) was 1.03 ± 0.029; that for `CCCCCCCCCCCCCCCC[n+]1ccccc1.[Cl-]` was 0.264 ± 0.051.
As for `CC(=O)Oc1ccc(Cl)c2cccnc12`, the relative enzymatic activity stood at 1.03 ± 0.041.
The value for `CN(C)[C@@H]1C(=O)C(C(N)=O)=C(O)[C@@]2(O)C(O)=C3C(=O)c4c(O)cccc4[C@](C)(O)[C@H]3C[C@@H]12` was 1.017 ± 0.0095; that for `Cc1nc2c(=O)n(C)c(=O)nc-2n(C)n1` was 1.06 ± 0.095; that for `CN(C)[C@@H]1C(=O)[C@H](C(N)=O)C(=O)[C@@]2(O)C(=O)[C@@H]3C(=O)c4c(O)cccc4[C@@](C)(O)[C@H]3C[C@@H]12` was 1 ± 0.031.
Molecule `COP(=S)(OC)Oc1cc(Cl)c(Cl)cc1Cl` had a relative enzymatic activity of 1.08 ± 0.024.
On to `O=[N+]([O-])c1ccc(N(CCO)CCO)c2c1no[n+]2[O-]`, for which the relative enzymatic activity was found to be 0.936 ± 0.055.
Then `CN1C(=O)[C@]23CC4=CC=C[C@H](O)[C@H]4N2C(=O)[C@@]1(CO)SS3`, with 0.8476 ± 0.0014.

The values are drawn from the supplement of paper PMC9446081.
